Data from PubChem BioAssay AID449762 (Southern Research Specialized Biocontainment Screening …, 2010).
Screen size: about 330,000 compounds; about 1,900 (0.58%) were called active. Another 4% or so got no clear call; they are omitted. These entries were drawn from the full list. Results with a measured potency or affinity are listed apart. A number with no mark means an inactive call. No stated cut-off is given here; in the data, inconclusive means inhibition above about 70% without an active follow-up result; inactive means below that.

assay: M. tuberculosis growth inhibition, HTS (AID 449762);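 further: bacterial growth assessed after seven days of incubation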; details: M. tuberculosis H37Rv growth inhibition, 7H9 media; at 25 µM; stronger effect = higher value

Structure (SMILES) | inhibition [%]
CC1=CSC2=NS(=O)(=O)CCN12 | -1.32
COCCCNC(=O)c1c[nH]c2ccc(S(=O)(=O)N3CCC4(CC3)OCCO4)cc2c1=O | -4.78
O=C(Cn1nnc(-c2cccs2)n1)OC1CCCCC1 | 4.15
COc1ccc(-c2nnn(CC(=O)NC(=O)NC3CCCCC3)n2)cc1OC | -0.345
O=C(NC(=S)NC1CCS(=O)(=O)C1)c1ccccc1 (stereo not given) | -12
Cc1c(C(=O)N2CCC3(CC2)OCCO3)sc2ncnc(N3CCc4ccccc4C3)c12 | -0.89
CC(C)CCn1nnnc1C(c1ccccc1)N1CCN(C)CC1 (stereo not given) | 5.26
O=C(CNS(=O)(=O)c1cccs1)N1CCN(c2ccccn2)CC1 | 4.15
CCOC(=O)N1CCN(C(=O)C2CCN(c3nnc(-n4cccc4)s3)CC2)CC1 | -4.54
O=C(C1CCN(c2nnc(-n3cccc3)s2)CC1)N1CCOCC1 | -4.62
CC1=NN(C(N)=S)C(=O)C1N=Nc1ccc(S(N)(=O)=O)cc1 (stereo not given) | 0.37
CC1=NN(C(N)=S)C(=O)C1N=Nc1ccc(Br)cc1 (stereo not given) | 58.6
Cc1ccc(S(=O)(=O)Nc2ccc3ccccc3n2)cc1 | 0.36
Cc1nc2cc(-c3cccc(F)c3)nn2c(C)c1CCC(=O)NC(C)CCc1ccco1 (stereo not given) | -9.87
COc1ccccc1-c1cc2nc(C)c(CCC(=O)NC(C)CCc3ccco3)c(C)n2n1 (stereo not given) | 2.39
O=c1cc(O)nc(SCc2ccc(Cl)cc2)[nH]1 | -0.2
COc1cc(-c2nnc(CSc3nnc(N)s3)o2)cc(OC)c1OC | -0.69
Cc1nc(-n2nnc3ccccc32)c2c3c(sc2n1)CCCC3 | 4.15
Cc1cc(=O)n2[nH]c(C)c(-c3ccc(Cl)cc3)c2n1 | -1.1
CCCc1cc(=O)n2[nH]c(C)c(-c3ccc(OC)cc3)c2n1 | 35.8

Structure (SMILES) | inhibition [%]
Cc1cc(NC(=O)Cn2nnc(-c3ccccc3NC(=O)c3ccccc3F)n2)no1 | -4.78
CCOC(=O)c1cnc(Nc2nc3ccccc3o2)nc1CSc1ncccn1 | 0.71
CCCc1nc(Nc2nc3ccccc3o2)nc(C)c1C(=O)OCC | -21.6
Cc1nnc(SCC(=O)N(Cc2ccccc2)C(C)(C)C)[nH]c1=O | 3.28
O=C1c2ccccc2C(=O)N1Cc1ccc2c(c1)OCO2 | 4.9
CC(C(=O)NC1CCCC1)N1C(=O)c2cccc3cccc1c23 (stereo not given) | -3.8
CCOC(=O)c1cnc(-n2nc(C)cc2C)nc1Nc1ccc(O)cc1 | -2.03
CCOC(=O)c1cnc(-n2nc(C)cc2C)nc1Nc1cccc(C(=O)O)c1 | 19.4
COc1ccc(CN2CCn3ncc(C(=O)Nc4cccc(C)c4)c3C2=O)cc1 | 3.51
COc1ccc(C(CNC(=O)C2CC2)N(C)C)cc1 (stereo not given) | -15.1
CCSc1nnc(C)n1-c1ccc(C(=O)O)cc1 | -3.32
O=C1c2ccc(-c3nc4ccccc4o3)cc2C(=O)N1Cc1cccnc1 | 6.12
CCc1ccc(OCC(=O)Nc2ccc(-c3nc4ccccc4o3)c(O)c2)cc1 | -3.85
CC(C)NC(=O)c1ccc(-n2c(=S)[nH]c3ccccc3c2=O)cc1 | -2.47
CCN(CC)S(=O)(=O)c1ccc(N2CCCC2)c(NC(=O)c2nn(C)c(=O)c3ccccc23)c1 | -4.45
CCN(CC)S(=O)(=O)c1ccc2[nH]cc(C(=O)NCCc3ccccc3)c(=O)c2c1 | 4.1
CCN(CC)S(=O)(=O)c1ccc2[nH]cc(C(=O)NCCN3CCCCCC3)c(=O)c2c1 | -8.55
CCN(C(=O)c1cc(Cl)ccc1OC)c1ccccc1 | -7.73
CCOC(=O)C1=C(C)C(c2cccc(Oc3ccccc3)c2)NC(=S)N1 (stereo not given) | 10.7
COc1ccc(-c2csc(NS(=O)(=O)c3ccc([N+](=O)[O-])cc3)n2)cc1 | 1.1

Structure (SMILES) | inhibition [%]
COc1ccc(-c2nc(-c3ccccn3)ncc2S(C)(=O)=O)cc1 | -1.3
Cc1ccc(-n2c3nc(=O)n(C)c(=O)c-3cc3ccccc32)cc1 | 10.4
c1ccc(-c2nccc(-c3ccco3)n2)nc1 | 58.2
Cc1ccccc1-n1c2nc(=O)n(C)c(=O)c-2cc2ccccc21 | 0.96
Cc1ccc(NC(=O)CSc2nc(=O)n(CCN3CCOCC3)c3c2CCCC3)cc1 | -2.61
CCCS(=O)(=O)N1CCC(C(=O)NCCc2ccccc2)CC1 | 4.73
CCc1cc(/C(Cc2ccccn2)=N\O)c(O)cc1O | -0.69
CCc1cc(C(=O)Cc2ccccn2)c(O)cc1O | -1.89
CC(/C=C\c1ccccc1)=C/C(=O)O | -1.86
CC(/C=C/c1ccc(C)o1)=C\C(=O)O | 8.65
N#CC(C(=O)O)=C1CCCC1 | -4.52
COc1ccc(COc2cc(-c3cccc(OC)c3)nc3ccc(NC(=O)c4ccc(N(C)C)cc4)cc23)cc1 | -16.9
COc1ccc(COc2cc(-c3cccc(OC)c3)nc3ccc(NC(=O)c4ccc(Cl)cc4)cc23)cc1 | 56.2
O=C(NC1CCN(S(=O)(=O)c2ccccc2F)CC1)c1ccco1 | -8.86
COc1cccc(NC(=O)CN(C)C(=O)C2CC3C=CC2C3)c1 (stereo not given) | 0.94
CCN(c1ccccc1)S(=O)(=O)c1ccc(Cl)c(NC(=O)CNCc2ccccc2OC)c1 | -4.74
NS(=O)(=O)c1cccc(NC(=O)COc2ccc([N+](=O)[O-])cc2)c1 | -1.48
O=C(NCc1ccc(F)cc1)C1(S(=O)(=O)c2ccc(Cl)cc2)CC1 | -0.39
CN(C)c1ccc(C=C2C(=O)OC(C)(C(C)(C)C)OC2=O)cc1 (stereo not given) | 0.2
COc1ccccc1/C=C1\N=C(C(C)(C)C)OC1=O | 7.56
